Structures are written as SMILES. Out of some 68,000 compounds screened, about 2,700 (4%) showed an effect of 50% or more. Shown is part of a subset that was picked to be rich in strong results.

For this test, the system named is Plasmodium berghei. The test can be described thus: Screen against P. berghei liver stage (PbLuc), transformed with Luciferase, at 2uM. The format is functional, HepG2. Conditions: tested at 2 uM.
For `O=C([C@H]1COC[C@H]2CN(C3CCCC3)C[C@H]21)N1CCOCC1`, the INHIBITION was found to be 12.4%.

In the case of `Cc1nc[nH]c1C(=O)N1CCC2(CN(C)C(=O)O2)C1` (configuration not stated), the INHIBITION was 36.22%.

For the compound `Cc1noc([C@@H]2C[C@H]3OCC[C@H]3N(Cc3ccoc3)C2)n1`, the INHIBITION was found to be 51.26%.

With `O=C(NCc1ccco1)[C@@H]1CC[C@@H]2[C@@H](CCN2CC2CC2)O1`, the INHIBITION is on record as 22.89%.

As to `CC(C)(C)c1nnc(CSc2ccccn2)o1`, the INHIBITION amounted to 58.9%.

Consider `Cc1cc(CCC(=O)N2CCOCC2)ccc1Br`, for which the INHIBITION is listed as 33.64%.

For the compound `CC(C)CCn1ccc(NC(=O)N2CCCC2CN2CCOCC2)n1` (configuration not stated), the INHIBITION was -39.07%.

Consider `COc1ccccc1CC(=O)N1CCCC(n2nc(C)cc2C)C1` (configuration not stated), for which the INHIBITION is -7.5%.

For `CNc1ccc(Cl)cc1C(=O)N1CCC(Cn2cc(CN)nn2)CC1`, the INHIBITION turned out to be 3.72%.

Regarding `CSc1nccc(N2CCC(NCc3ccc4c(c3)OCO4)CC2)n1`, the INHIBITION is 46.95%.

Take `CCc1nc(CN2CCCN(C(=O)CCc3ccco3)CC2)cs1`: the INHIBITION was 44.12%.

As for `Fc1ccc(-c2nc(CN3CCOC(Cn4cccn4)C3)co2)cc1` (configuration not stated), the INHIBITION is on record as -17.31%.

Regarding `CC(C)NCC1(O)CCCN(CCC2CCCCC2)C1=O` (configuration not stated), the INHIBITION came to 25.35%.

Take `CC(C)CNC(=O)Nc1ccc(CN2CCOC2=O)cc1`: the INHIBITION is reported as -15.92%.

`Cc1cc(C)cc(-c2cc(C3CCOC3)c(C#N)c(N)n2)c1` (configuration not stated): the INHIBITION was found to be 59.27%.

Turning to `COc1ccc(F)c(CN2CCCC(O)(CNCC(C)(C)C)C2=O)c1` (configuration not stated), the INHIBITION came to 70.81%.

On to `CC(Cn1ccnc1)NC(=O)NCc1cccnc1OC1CCCC1` (configuration not stated), for which the INHIBITION was 8.42%.

On to `CN(Cc1nc2ccccc2s1)C1CCCN(c2cccnn2)C1` (configuration not stated), for which the INHIBITION is 29.39%.

As to `CCOc1cc(NC(=O)N(C)Cc2ncnn2C)ccc1C`, the INHIBITION stood at 31.51%.

`CC(C)NC(=O)O[C@H]1COCCN(c2nc3ccccc3s2)C1`: the INHIBITION is on record as 41.93%.

As to `CC(C)n1nccc1NC(=O)NCCc1nc2ccc(F)cc2n1C`, the INHIBITION is 2.9%.

In the case of `CN(Cc1ccsc1)C(=O)c1cccc(F)c1`, the INHIBITION stood at 14.82%.

As to `O=S(=O)(c1c(Cl)nc2sccn12)N1CCCC2(CCNC2)C1` (configuration not stated), the INHIBITION is given as 12.83%.

For the compound `CCC(=O)N1CCC(c2ncc3c(n2)CCNC3)CC1`, the INHIBITION is 95.75%.

For the compound `Cc1ccc(CNC2(Cc3cc(-c4ccc(F)cc4)on3)COC2)o1`, the INHIBITION is listed as 44.15%.

Turning to `CC(C)(C)C(O)CN1CCN(Cc2cccc(C#N)c2)CC1` (configuration not stated), the INHIBITION amounted to -4.89%.

For `O=C(CCCn1cncn1)N1CCCC1c1noc(C2CC2)n1` (configuration not stated), the INHIBITION is on record as 8.65%.

Regarding `CC(=O)N1CC(C)CN(C(=O)c2cccnc2C)c2ccccc21` (configuration not stated), the INHIBITION amounted to -5.98%.

As for `CCCOc1ccc(CNC(=O)N2CCC(C(N)=O)C2)cc1` (configuration not stated), the INHIBITION amounted to 76.69%.

`Fc1ccc(CN2CCC(c3nccnc3-n3ccnc3)CC2)cc1`: the INHIBITION was 16.87%.

Turning to `O=C(c1ccncc1F)N1CCc2ncnc(C3CC3)c2CC1`, the INHIBITION is listed as 21.67%.

On to `CC(C)c1nc(C2CCCN2C(=O)c2cnc[nH]2)no1` (configuration not stated), for which the INHIBITION was -66%.

On to `CNC(=O)CN1C(=O)CCC12CCCN(CCc1ccccc1)C2` (configuration not stated), for which the INHIBITION is 0.2%.

With `Cc1nn(C)c(N2CCOCC2)c1CNCC1CCCN1C` (configuration not stated), the INHIBITION turned out to be 53.98%.

Consider `COCCC1(CO)CCCN(Cc2ccncc2)C1` (configuration not stated), for which the INHIBITION was 10.53%.

Take `CCCS(=O)(=O)N1CCN(c2cc(-n3cnc(C)c3C)nc(C)n2)CC1`: the INHIBITION amounted to 35.54%.

With `CC(=O)NC(Cc1c[nH]c2cc(F)ccc12)C(=O)Nc1nncs1` (configuration not stated), the INHIBITION is given as 59.94%.

`CC(C)(C)OCC1CN(Cc2cccs2)S(=O)(=O)c2cnccc2O1` (configuration not stated): the INHIBITION is 35.6%.

For the compound `CC(C)(C)c1nnc(NCC(=O)N2CCc3sccc3C2)s1`, the INHIBITION is given as 33.83%.

Take `CS(=O)(=O)N[C@H]1CCO[C@]2(CCN(C(=O)c3ccccn3)C2)C1`: the INHIBITION was 36.75%.

For `CCCNC(=O)N1CCN(Cc2cc(C)no2)CC1`, the INHIBITION is listed as 26.4%.

On to `Cn1c(C(F)(F)F)nn(CCNC(=O)Nc2ccccc2F)c1=O`, for which the INHIBITION is 37.87%.

As to `COC(=O)C1CCN(C(=O)Cn2nc(C)nc2-c2ccccc2)CC1`, the INHIBITION came to 50.32%.

Take `CN1CCC(N(C)CCC(=O)N2CCC(CCc3ccccc3)CC2)C1` (configuration not stated): the INHIBITION was found to be 66.79%.

As to `O=C(NCC1CCS(=O)(=O)C1)c1ccc(NC(=O)c2ccco2)cc1` (configuration not stated), the INHIBITION is -19.02%.

In the case of `CN1C(=O)c2ccc(C(=O)N(Cc3cnn(C)c3)C3CC3)cc2C1=O`, the INHIBITION was determined as 21.14%.

Consider `CC(C)(C)OC(=O)NCC1CCCCN1Cc1ccncc1` (configuration not stated), for which the INHIBITION is on record as 54.29%.

Regarding `CS(=O)(=O)CCNCc1ccc(OCc2ccncc2)cc1`, the INHIBITION is recorded as -117.21%.

For the compound `COc1ccc(C2=CCN(C(=O)C3CCCN(C(N)=O)C3)CC2)cc1` (configuration not stated), the INHIBITION is -11.91%.

Take `Cc1ccccc1[C@@H]1CN(Cc2nc3ncccn3n2)C[C@H]1C(=O)O`: the INHIBITION is given as -18.59%.

On to `Cc1cc(CN2CCc3nn(C)c(=O)cc3C2)no1`, for which the INHIBITION is 22.34%.

For the compound `CCc1nnc2n1CCN(Cc1ncc(-c3ccc(F)cc3)o1)C2`, the INHIBITION is 1.6%.

As to `COc1ccc2cc(-c3n[nH]cc3CN3CCSCC3)ccc2c1`, the INHIBITION stood at 30.34%.

In the case of `O=C(c1cccc(CNS(=O)(=O)c2ccc(F)cc2)c1)N1CCCC1`, the INHIBITION came to 51.94%.

For `Cc1cc(CNC(=O)CC2CN(C(=O)OC(C)(C)C)C2)ccc1F`, the INHIBITION amounted to 21.97%.

On to `O=C(NC1CC1)c1cc(Cl)ccc1-n1cnnn1`, for which the INHIBITION worked out at -14%.

On to `Cc1ccc(N2CCC(C(=O)O)(n3ccc(C(C)C)n3)CC2)nn1`, for which the INHIBITION is listed as -12.36%.

With `Cc1nc(CN2CCCC(NCc3sccc3C)C2)no1` (configuration not stated), the INHIBITION is recorded as 51.94%.

On to `CCc1cnc(NC2CCc3c(ccc(=O)n3C)C2)nc1` (configuration not stated), for which the INHIBITION is recorded as -17.39%.

Turning to `NC(=O)CN1CCCC(CCCc2ccccn2)(C(N)=O)C1` (configuration not stated), the INHIBITION was 12.8%.

Consider `CC(C)(O)CN1CCN(C(=O)COCC(F)(F)F)CC1`, for which the INHIBITION is 13.76%.

As to `CCc1cnc(CN(C)C2CCN(CCc3cccs3)C2)o1` (configuration not stated), the INHIBITION was 66.97%.

Turning to `CC(C)C[C@H](N)COc1cccc(F)c1Oc1ccc(Cl)cc1`, the INHIBITION was determined as 32.24%.

With `Cc1cc(-n2nnc(C(=O)O)c2-c2ccncc2)ccc1F`, the INHIBITION is listed as -37.39%.

On to `CN1C(=O)C2(CCN(CCO)C2)c2ccccc21` (configuration not stated), for which the INHIBITION worked out at 59.33%.

Take `COCc1ncc(CN2CCC3(CCNCC3)CC2)cn1`: the INHIBITION was -8.84%.

On to `COc1ncccc1CN1CC[C@@]2(O)CCN(C(=O)C3CCC3)C[C@H]2C1`, for which the INHIBITION is 27.85%.

With `O=C(NCCCn1cccn1)C1CCC(=O)N(Cc2ccccc2F)C1` (configuration not stated), the INHIBITION is reported as 12%.

Take `CC(C)n1cnc(C2CN(C)c3ccc(C(=O)NC4CCCC4)cc32)n1` (configuration not stated): the INHIBITION is given as 9.36%.

As to `CO[C@@H]1CC[C@H]2[C@H]1OCCN2CCOCc1ccccc1`, the INHIBITION is reported as 3.11%.

Turning to `CC(C)(C)c1n[nH]cc1CNCC1CCN(C2CC2)C1` (configuration not stated), the INHIBITION is 10.43%.

`COc1cccc2[nH]cc(CCNC(=O)N3CCCC3CO)c12` (configuration not stated): the INHIBITION was determined as 1.41%.

As to `CC(CNC1CCN(Cc2ccncc2)CC1)c1ccc(F)cc1F` (configuration not stated), the INHIBITION is recorded as 26.99%.

As for `NC(=O)COc1ccc(CNCc2cc(F)cc(F)c2)cc1`, the INHIBITION came to 19.7%.

Regarding `CCN(Cc1ccoc1)C(=O)C1CCN(C(=O)OC(C)(C)C)C1` (configuration not stated), the INHIBITION was 30.25%.

Regarding `CCc1cnc(CN(C(C)=O)C2CCN(CC(=O)N3CCCC3)C2)o1` (configuration not stated), the INHIBITION was determined as 75.98%.

`CCC(NC(=O)c1cnc(N(C)C)nc1C)c1ccncc1` (configuration not stated): the INHIBITION was 57.34%.

Regarding `CCc1c(C)nc2cc(C3CCN(Cc4ccc(F)cc4)C3)nn2c1O` (configuration not stated), the INHIBITION is recorded as 40.31%.

Take `O=C(NCCCn1cccn1)N1CCCC1c1ccsc1` (configuration not stated): the INHIBITION was 16.21%.

With `CN(C)S(=O)(=O)N1CC[C@]2(C[C@H](OCc3ccncc3)CO2)C1`, the INHIBITION was determined as 9.65%.

For the compound `CCOCC1CN(Cc2cnn(C)c2)Cc2nn(CC3CC3)cc21` (configuration not stated), the INHIBITION was -50.35%.

Take `CC[C@@H]1N(Cc2ccsc2)CCC[C@]12CCC(=O)N2CCOC`: the INHIBITION turned out to be -27.69%.

In the case of `Cc1noc(C)c1C(=O)NCCN1CCN(S(C)(=O)=O)CC1`, the INHIBITION is on record as -41.64%.

As for `c1ccc(O[C@H]2COCCN(CC3CC3)C2)cc1`, the INHIBITION was 20.5%.

For `CCn1cc(CN2CCCN(C(=O)CCN3CCCC3=O)CC2)cn1`, the INHIBITION is listed as -35.65%.

Regarding `CCC(CC)CN1C[C@@H]2OCCN(Cc3cnn(C)c3)[C@@H]2C1`, the INHIBITION is on record as 56.78%.

As for `CC(=O)NCCc1ccc(S(=O)(=O)N(C)C(C)C(C)(C)C)s1` (configuration not stated), the INHIBITION was 32.1%.

Values taken from ChEMBL document CHEMBL4513216, “Probing the Open Global Health Chemical Diversity Library for Multistage-Active Starting Points for Next-Generation Antimalarials” (ACS Infect Dis, 2020).
